Hits are enriched below; roughly 31% of the tested compounds scored in any of these assays.
CYP2C9 inhib = blockers of cytochrome P450 2C9 activity – biochemical, luminescence, ADME assay, primary screen; inhibition, % at 5 µM; AID 777, 2007; P11712; CYP2C9 Supersomes, luciferin-H conversion; actives 20% (n = 96,000);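 active = blocking of liver enzyme CYP2C9 beyond about 50% at 5 µM, limit read from the data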
CYP2C19 activ = human CYP2C19 activators, primary screen, biochemical, luminescence | 96,000 tested, under 10 active | activation factor at 5 µM | Cytochrome P450 2C19 (Homo sapiens), P33261 | recombinant CYP2C19, luciferin-H EGE luminescence; active compounds read high; 0 = fully inhibited enzyme, 1 = untreated enzyme;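 active = activation factor of at least 2 at 5 µM in the primary screen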
Target sequence (P33261 whole entry, looked up): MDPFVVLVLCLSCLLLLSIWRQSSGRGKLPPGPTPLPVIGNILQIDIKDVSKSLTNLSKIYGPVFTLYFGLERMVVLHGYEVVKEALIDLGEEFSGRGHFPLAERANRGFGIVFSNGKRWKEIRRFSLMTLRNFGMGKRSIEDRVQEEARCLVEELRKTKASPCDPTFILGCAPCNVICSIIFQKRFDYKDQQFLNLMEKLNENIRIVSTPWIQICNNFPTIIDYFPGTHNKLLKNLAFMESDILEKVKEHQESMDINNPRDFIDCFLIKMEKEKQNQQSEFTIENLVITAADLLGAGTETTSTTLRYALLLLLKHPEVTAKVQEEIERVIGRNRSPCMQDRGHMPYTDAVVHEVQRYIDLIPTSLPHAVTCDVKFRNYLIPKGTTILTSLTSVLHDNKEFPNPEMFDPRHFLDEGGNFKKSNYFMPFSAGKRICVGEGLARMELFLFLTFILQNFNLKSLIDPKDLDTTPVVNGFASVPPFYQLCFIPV
CYP2C9 activ = human CYP2C9 activators, primary screen, biochemical, luminescence | actives 1.4% (n = 96,000) | recombinant CYP2C9, luciferin-H conversion; active compounds read high; factor 1 = untreated enzyme, 0 = blocked | activation factor at 5 µM | AID 1024, 2008;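 active = activation factor of 2 or more for CYP2C9 at a 5 µM dose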
CYP2C19 inh = blockers of cytochrome P450 2C19 activity – biochemical, luminescence, ADME assay, primary screen | P33261 | inhibition, % at 5 µM | CYP2C19 Supersomes, luciferin-H EGE luminescence, 30 min | actives 21% (n = 96,000) | AID 778, 2007;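 active = CYP2C19 inhibition above a set limit at 5 µM in the primary screen, cut at about 50% in these data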
Of the large screens only hits and unclear results are named; the others gave an inactive call.

COc1ccccc1NS(=O)(=O)c1cccc(C(=O)NN)c1	CYP2C19 inh 97
COc1ccc(CNC(=O)c2noc3c2CCCCC3)cc1	none
O=C(CCCOc1ccc(Cl)cc1Cl)N1CCCc2ccccc21	none
Nc1nc(SCC(=O)NCCCO)nc2sc3c(c12)CCC3	none
O=C(Cc1cccs1)Nc1nnc(-c2ccncc2)s1	CYP2C9 inhib 96, CYP2C19 inh 98
O=S(=O)(NCc1ccccc1)c1ccc(S(=O)(=O)N(Cc2cccs2)CC2CCCO2)cc1 (stereo not drawn)	none
CC(C)(C)Nc1nc(Oc2ccc(=O)n(-c3ccccc3)n2)nc(N2CCOCC2)n1	CYP2C9 inhib 68, CYP2C19 inh 54
CC(C)(C)NC(=O)Cn1ccc(=N)c2ccccc21	none
CCSc1nnc(NC(=O)CN(C)S(=O)(=O)c2ccc(F)cc2)s1	CYP2C9 inhib 75.4, CYP2C19 inh 81.1
CCn1c(=O)n(CC)c2cc(S(=O)(=O)Nc3cc(C)cc(C)c3C#N)ccc21	CYP2C9 inhib 79.5, CYP2C19 inh 62.5
CC(C)c1nnc(NC(=O)CC(=O)Nc2ccccc2C(=O)O)s1	none
CSCCC(NC(=O)c1ccco1)C(=O)OCC(=O)Nc1sccc1C#N (stereo not drawn)	CYP2C9 inhib 78.1, CYP2C19 inh 55.3
CCc1ccccc1N(CC(=O)N/N=C/c1ccc(OC(=O)OC)c(OC)c1)S(C)(=O)=O	CYP2C9 inhib 50
NC(=O)c1ncc(C(F)(F)F)cc1Oc1ccc(C(F)(F)F)cc1	CYP2C19 inh 75
COc1cccc(C(=O)CSc2nnc(COc3cccc4cccnc34)o2)c1	none
CCOC(=O)N1CCC(NC(=O)c2cc(C(=O)Nc3ccc(OC)c(OC)c3)ccc2CO)CC1	CYP2C9 inhib 64
Cc1cc(C2C(C#N)=C(N)SC(N)=C2C#N)c(C)s1	CYP2C19 inh 92
S=c1[nH]nc(-c2ccco2)n1Cc1ccccc1	CYP2C9 inhib 50
O=C(c1ccco1)N1CCN(c2ncnc3c2oc2ccccc23)CC1	CYP2C19 inh 61.5
CCOC(=O)c1ccc(N2Cc3cc(C)c(C)cc3C2)cc1O	none
O=c1[nH]c(Cn2nnc(-c3ccccc3)n2)nc2scc(-c3ccccc3)c12	CYP2C9 inhib 82
O=C(CSc1ncnc2c1cnn2Cc1ccccc1)Nc1ccc2c(c1)OCCO2	CYP2C9 inhib 54.7, CYP2C19 inh 57.6
CSc1ccccc1NC(=O)CN(C)S(=O)(=O)c1ccc(F)cc1	CYP2C9 activ 3.6
c1ccn2c(SCc3cn4ccsc4n3)nnc2c1	none
CCSc1nnc(NC(=O)c2ccc3ccccc3n2)s1	none
O=C(c1ccc(S(=O)(=O)N2CCCCC2)cc1)c1nnc(-c2ccc(Cl)cc2)o1	none
O=C(Nn1c(-c2ccccc2)nc2ccccc2c1=O)C1CCC1	none
COC(=O)C(O)(NC(=O)OCc1ccccc1)C(F)(F)F (stereo not drawn)	none
COc1ccc(C)cc1NC(=O)CCCN1C(=O)CCC1=O	none
CCOC(=O)c1ccc(NC(=O)c2ccc(C)c(S(=O)(=O)N3CCOCC3)c2)cc1	none
O=C(Nc1ccccc1OC(F)F)c1ccc(Br)o1	none
CCSc1nnc(NC(=O)CSc2nccn2-c2cccc(C)c2)s1	CYP2C9 inhib 63.1
N#Cc1cnn(Cc2ccccc2)c1N	none
O=C(NC(Cc1ccccc1)C(=O)O)/C(=C\c1ccc(F)cc1)NC(=O)c1ccccc1 (stereo not drawn)	none
CCOC(=O)CNc1ccc2c(c1)OCO2	none
CN(C)c1ccc(C(=O)OCC(=O)NCC2CCCO2)cc1 (stereo not drawn)	CYP2C19 inh 83
Cc1ccc(C)c(N2CCN(C(=O)CCCOc3cc(=O)n(C)c4ccccc34)CC2)c1	CYP2C9 inhib 90, CYP2C19 inh 94
Cc1ccc(C(=O)NNC(=O)c2ccc(SCC3CCCO3)c([N+](=O)[O-])c2)cc1 (stereo not drawn)	none
CCCc1cc(C(=O)Nc2cc(C)nn2-c2ccccc2)no1	none
Fc1ccc(/C=N/n2c(-c3cccs3)n[nH]c2=S)cc1	none
CCCc1nnc(SCC(=O)N2CCCCC2)n1CCCOC	none
CCOC(=O)N1CCC(N2Cc3cccc(C(=O)Nc4ccc(OC)c(OC)c4)c3C2=O)CC1	CYP2C9 inhib 95, CYP2C19 inh 70
CCCCS(=O)CC(COCc1ccccc1)OC(=O)CSc1nc(C)cc(C)n1 (stereo not drawn)	none
CCOc1cccc(Oc2ccc(C(F)(F)F)cn2)c1	none
COC(=O)c1cc(=O)n(CCc2ccc(OC)c(OC)c2)c(=Nc2ccc(F)c(Cl)c2)s1	CYP2C9 inhib 76.1, CYP2C19 inh 57.4
c1ccc2c3c(cc(N4CCOCC4)c2c1)OC1(N2CCOCC2)CCCCC1O3 (stereo not drawn)	CYP2C9 inhib 79.5, CYP2C19 inh 95.1
O=C(Cc1cccs1)Nc1nc2c(s1)CCCC2	none
Cc1ccc2cc3cc(C(=O)N4CCN(Cc5ccccc5)CC4)sc3nc2c1	none
Cc1ccc(S(=O)(=O)NCCN=C(CN2CCCC2)NS(=O)(=O)c2ccc(C)cc2)cc1	CYP2C9 inhib 96.8
COC(=O)C1CCN(C(=O)c2ccccc2NC(C)=O)CC1	none
OCCN1CCN(CCOc2cccc(Cl)c2)CC1	none
Cc1ccc(S(=O)(=O)CC(=O)c2ccc(C(C)(C)C)cc2)cc1	none
CCOC(=O)c1cc2sccc2n1CC(=O)N1CCc2ccccc21	none
Cc1ccccc1Nc1nc(N)nc(CSc2nc3ccccc3c(=O)n2C)n1	CYP2C9 inhib 82, CYP2C19 inh 68
CSc1ccc(CNc2ccccc2)cc1	CYP2C19 inh 92.4
Cc1cc(C(=O)CSc2nnc(-c3cccs3)o2)c(C)n1-c1ccccc1	CYP2C9 inhib 89, CYP2C19 inh 66
CCOC(=O)Cn1cc(C(=O)c2cccs2)c2ccccc21	CYP2C9 inhib 94, CYP2C19 inh 97
Cn1c(NCC(O)c2ccccc2)nc2c1c(=O)n(Cc1ccc(Cl)cc1)c(=O)n2C (stereo not drawn)	CYP2C9 inhib 53
Cc1ccc(C)c(NC(=O)c2nc(-c3ccccc3)n(-c3ccccc3)n2)c1	CYP2C9 inhib 71.2, CYP2C19 inh 79.0
O=C(Nc1nc(=S)ss1)c1c(F)cccc1F	CYP2C9 inhib 79.7
COc1ccc(C(=O)N2CCN(c3nc4cc(C)ccc4cc3C#N)CC2)c(OC)c1	CYP2C9 inhib 55.3
CCC1SC(=NC(=O)c2ccc(Cl)c(Cl)c2)NC1=O (stereo not drawn)	CYP2C9 inhib 57.5
O=C1CCN(C(=O)Nc2ccccc2Cl)N1	none
COC(=O)c1cc(OC)c(OC)cc1NC(=O)Cn1nnc(-c2ccccc2Cl)n1	none
CCOc1cc(CNCCSc2nnnn2C)cc(Br)c1OCc1ccccc1F	CYP2C19 inh 83.8
CNc1nn(-c2cccc(Cl)c2)nc1N	none
COC(=O)CNC(=O)CNC(=O)Nc1ccccc1Cl	none
